Bioassay records from PubChem BioAssay.
TDP1 cell CPT: DT40-hTDP1 cell growth loss with CPT | chicken DT40 Tdp1-/-;hTDP1 cells + 20 nM CPT, ATP luminescence, 48 h | Potency, µM (highest dose often 46.2 µM), hits mostly inhibitors | 420,000 tested, 12% active; note: nearly all actives have a fitted effect of over 55% in size
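Cell growth measured by CellTiter-Glo luminescence after a minimum 48 h, 37 C compound exposure with 20 nM CPT in Tdp1-knockout DT40 cells stably expressing hTDP1, seeded 400/well; qHTS titration format.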
ClpP mod: qHTS Assay for Activators of ClpP; 340,000 tested, 1.9% active; ATP-dependent Clp protease proteolytic subunit (Bacillus subtilis (strain 168)), P80244; Potency, µM (series often up to 57.5 µM); purified B. subtilis ClpP, FRET peptide cleavage, 20 min; active = well fitted falling curve with a large enough effect; inconclusive = small, poorly fitted or top-dose-only effect; inactive = no such curve, though single readings can be large or run the other way; note: the source files actives as falling curves though it sought activators and does not explain the sign; nearly all actives have a fitted effect of over 65% in size
Target sequence (P80244 whole entry, looked up): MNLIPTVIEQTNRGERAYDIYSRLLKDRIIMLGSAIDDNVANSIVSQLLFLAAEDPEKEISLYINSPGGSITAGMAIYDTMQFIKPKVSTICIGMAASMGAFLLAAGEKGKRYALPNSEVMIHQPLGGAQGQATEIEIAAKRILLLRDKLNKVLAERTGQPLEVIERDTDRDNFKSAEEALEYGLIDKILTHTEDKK
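Purified B. subtilis ClpP, 10 microg/mL final in Tris/HCl pH8 with KCl, BSA, glycerol and Tween-20, cleaved an Abz/nitrotyrosine-quenched decapeptide. Fluorescence (ex 320, em 430) was read at 0 and 20 min at room temperature. Delta was normalized to 5.8 microM ADEP and DMSO/no-enzyme controls.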
TDP1 inh: blocks human tyrosyl-DNA phosphodiesterase 1; Q9NUW8; recombinant TDP1, AlphaScreen DNA substrate cleavage; Potency, µM (top dose mostly 130 µM), usual class: inhibitors; 350,000 tested, 0.28% active; AID 485290; note: nearly all actives have a fitted effect of over 40% in size
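Tdp1 1 nM final; 15 min RT w/ cpd; substrate 15 nM, 5 min; beads 10 ug/ml, 10 min; AlphaScreen read. Neg ctrl: no enzyme.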
DT40 TDP1 no CPT: qHTS for Inhibitors of human tyrosyl-DNA phosphodiesterase 1 (TDP1): qHTS in cells in absence of CPT; DT40 Tdp1-/- hTDP1 cells, no CPT, ATP luminescence, 48 h; Potency, µM (highest dose often 46.2 µM), actives largely listed as inhibitors; 420,000 tested, 15% active; AID 686978, 2013; note: nearly all actives have a fitted effect of over 55% in size
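Compound effects on proliferation are scored in DT40 Tdp1-/-;hTDP1 cells in the absence of CPT. ATP levels (CellTiter-Glo luminescence) are recorded after a ≥48 hr, 37 °C incubation.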
A number is an active result; [ ] = another dose, or the depositor's remark. The list is not random: actives were taken first. Their share in the collection is about 17%. Unless noted, calls come from the whole dose curve; as a rule, active = well fitted curve in the direction sought with a large enough effect; inconclusive = small, poorly fitted or top-dose-only effect, or another doubt; inactive = no such curve, though single readings can be large; an effect the other way counts as inactive or inconclusive.

What do the screens show for `CCc1cc(/C=C/c2ccnc3ccccc23)ccc1N(C)C`?
TDP1 cell CPT: 5µM; ClpP mod: inactive; DT40 TDP1 no CPT: 2.8µM

Results for CCN1C(=O)[C@H]2[C@@H](c3ccc(C(F)(F)F)cc3)N[C@]3(CCCN(Cc4ccc(Cl)cc4)C3=O)[C@H]2C1=O ?
TDP1 cell CPT: 18µM; ClpP mod: inactive; DT40 TDP1 no CPT: 18µM

What do the screens show for `COc1ccc(NC(=O)CCn2cccn2)cc1OC`?
TDP1 cell CPT: inactive; ClpP mod: inactive; TDP1 inh: inactive; DT40 TDP1 no CPT: inactive

What do the screens show for `CC1CCN(CCOc2ccc(OCc3ccccc3)cc2)CC1`?
TDP1 cell CPT: inconclusive; ClpP mod: 3.16µM; TDP1 inh: inactive; DT40 TDP1 no CPT: inconclusive

How did COc1cccc(C(=O)CN2C3=NCCCN3c3ccccc32)c1 do in these assays?
TDP1 cell CPT: 20.6µM; ClpP mod: inactive; TDP1 inh: inactive; DT40 TDP1 no CPT: 20.6µM

What do the screens show for `COc1ccc2c(c1)c1c(c(=O)n(CCc3ccccc3)c(=O)n1Cc1cccc(C)c1)n2C`?
TDP1 cell CPT: inactive; ClpP mod: inconclusive; TDP1 inh: inactive; DT40 TDP1 no CPT: inactive

How did Cc1ccc(S(=O)(=O)Nc2cccc(C(=O)NCCN3CCOCC3)c2)cc1F do in these assays?
TDP1 cell CPT: inactive; ClpP mod: inactive; TDP1 inh: inactive; DT40 TDP1 no CPT: inactive

How did CCOC(=O)[C@]12CCC=C1N(Cc1cccc3ccccc13)C(=O)[C@H](CC(=O)N1CCCCC1)C2 do in these assays?
TDP1 cell CPT: inconclusive; ClpP mod: inactive; DT40 TDP1 no CPT: 25.9µM

How did CC(O)(c1ccc(F)c(F)c1)c1nc(-c2ccncc2)cs1 (stereo unspecified) do in these assays?
TDP1 cell CPT: 21µM; ClpP mod: inactive; DT40 TDP1 no CPT: 13µM

What do the screens show for `Cc1cc(C(=O)N2CCCC(N3CCN(c4ccccc4C)CC3)C2)n(C)n1` (stereo unspecified)?
TDP1 cell CPT: inconclusive; ClpP mod: inactive; TDP1 inh: inactive; DT40 TDP1 no CPT: inconclusive

Results for CCCC(=O)N1CC(=O)Nc2ccc(C)cc2C1c1ccc(F)cc1 (stereo unspecified) ?
TDP1 cell CPT: inactive; ClpP mod: inactive; DT40 TDP1 no CPT: inactive

Results for Fc1ccc(-c2nc(-c3cccs3)c(-c3cccs3)[nH]2)cc1 ?
TDP1 cell CPT: inconclusive; ClpP mod: inconclusive; TDP1 inh: inactive; DT40 TDP1 no CPT: inconclusive

How did Cc1ccc2nc(-c3ccc(C)s3)c(Nc3ccc4c(c3)OCCO4)n2c1 do in these assays?
TDP1 cell CPT: 23.1µM; ClpP mod: inconclusive; TDP1 inh: inactive; DT40 TDP1 no CPT: inconclusive

How did CCn1c(=O)c(C(=O)Nc2ccc(C(C)=O)cc2)nc2ccccc21 do in these assays?
TDP1 cell CPT: inactive; ClpP mod: inactive; TDP1 inh: inactive; DT40 TDP1 no CPT: inactive

What do the screens show for `CN(C)c1ccc(C(=O)C(=O)c2ccccc2)cc1`?
TDP1 cell CPT: inactive; ClpP mod: inactive; DT40 TDP1 no CPT: inactive

Results for COc1ccccc1C(=O)Nc1sc(Nc2ccccc2)nc1C(N)=O ?
TDP1 cell CPT: 11.6µM; ClpP mod: inactive; TDP1 inh: inactive; DT40 TDP1 no CPT: 6.51µM

What do the screens show for `O=c1ccn(C2CCCO2)c(=O)[nH]1` (stereo unspecified)?
TDP1 cell CPT: inactive; ClpP mod: inactive; DT40 TDP1 no CPT: 15µM

Results for Nc1ccc(C(=O)Nc2ccccc2C(=O)O)cc1 ?
TDP1 cell CPT: inactive; ClpP mod: inactive; TDP1 inh: inactive; DT40 TDP1 no CPT: inactive

How did COCCNC(=S)Nc1cccc2cnccc12 do in these assays?
TDP1 cell CPT: inactive; ClpP mod: inactive; TDP1 inh: inactive; DT40 TDP1 no CPT: inactive

How did O=C(COc1cccc(C(F)(F)F)c1)NNC(=O)c1ccc(=O)[nH]c1 do in these assays?
TDP1 cell CPT: inactive; ClpP mod: inactive; TDP1 inh: inactive; DT40 TDP1 no CPT: inactive

What do the screens show for `Nc1c(Cl)c(Cl)nc(C(=O)OCC(=O)N2CCCC2=O)c1Cl`?
TDP1 cell CPT: inactive; ClpP mod: inactive; DT40 TDP1 no CPT: inactive

What do the screens show for `CCOc1ccc(-c2nn3c(-c4cc(-c5ccccc5)n[nH]4)nnc3s2)cc1`?
TDP1 cell CPT: 15.8µM; ClpP mod: inactive; TDP1 inh: inactive; DT40 TDP1 no CPT: 14.1µM

Results for Cc1ccccc1Nc1nc(-c2sc(NC(=O)c3ccco3)nc2C)cs1 ?
TDP1 cell CPT: inconclusive; ClpP mod: inactive; TDP1 inh: inactive; DT40 TDP1 no CPT: inconclusive

How did CCC1CCCCN1CC(=O)N1CCCc2c1c(=O)oc1ccc(OCc3ccccc3)cc21 (stereo unspecified) do in these assays?
TDP1 cell CPT: 14.6µM; ClpP mod: inactive; DT40 TDP1 no CPT: 10.3µM

What do the screens show for `NC(=O)C[n+]1cccc2ccccc21`?
TDP1 cell CPT: inactive; ClpP mod: inactive; TDP1 inh: inactive; DT40 TDP1 no CPT: inactive

What do the screens show for `Cc1ccccc1C1c2[nH]c3ccccc3c2CCN1CCCn1cccn1` (stereo unspecified)?
TDP1 cell CPT: inconclusive; DT40 TDP1 no CPT: 13µM

Results for CCOc1ccc(NC(=O)c2c(NC(=O)Cc3ccccc3)sc3c2CCCC3)cc1 ?
TDP1 cell CPT: inconclusive; ClpP mod: inactive; TDP1 inh: inactive; DT40 TDP1 no CPT: inconclusive

How did COc1ccccc1NC(=O)CN1CCN(c2ccccc2F)CC1 do in these assays?
TDP1 cell CPT: 21µM; ClpP mod: inactive; TDP1 inh: inactive; DT40 TDP1 no CPT: inconclusive

What do the screens show for `CCOC(=O)N1CCN(C(=O)CSc2nc3c([nH]c4ccccc43)c(=O)n2CC)CC1`?
TDP1 cell CPT: inconclusive; ClpP mod: inactive; TDP1 inh: inactive; DT40 TDP1 no CPT: 15µM

What do the screens show for `Cc1ccc2[nH]c(=O)c(CN(Cc3ccco3)Cc3nnnn3Cc3ccccc3)cc2c1`?
TDP1 cell CPT: inconclusive; ClpP mod: inconclusive; TDP1 inh: inactive; DT40 TDP1 no CPT: 16µM

What do the screens show for `O=C1OC[C@H](Cc2ccc3c(c2)OCO3)/C1=C\c1ccc2c(c1)OCO2`?
TDP1 cell CPT: 5.8µM; ClpP mod: inactive; DT40 TDP1 no CPT: 8.2µM

Results for O=C(c1ccccc1F)N(Cc1cc2cc3c(cc2nc1N1CCOCC1)CCC3)CC1CCCO1 (stereo unspecified) ?
TDP1 cell CPT: inactive[9.04 µM]; DT40 TDP1 no CPT: inconclusive

What do the screens show for `CCOC(=O)c1c(NC(NC(=O)C(C)C)C(Cl)(Cl)Cl)sc2c1CCC2` (stereo unspecified)?
TDP1 cell CPT: 15µM; ClpP mod: inactive; TDP1 inh: inactive; DT40 TDP1 no CPT: 16µM

Results for CC(C)CC(=O)Nc1cc([N+](=O)[O-])ccc1Cl ?
TDP1 cell CPT: inactive; ClpP mod: inactive; TDP1 inh: inactive; DT40 TDP1 no CPT: inactive

How did COc1ccc(CNC(=O)C2CCN(c3nc4ccccc4[nH]3)CC2)c(OC)c1 do in these assays?
TDP1 cell CPT: 18µM; ClpP mod: inactive; TDP1 inh: inactive; DT40 TDP1 no CPT: inconclusive
